{
  "source": "PubChem BioAssay (Tox21)",
  "note": "Results filed as inconclusive are left out. Some structures have more than one record in an assay (separate samples or runs), and their calls can disagree. Active and inactive are the calls of the source. Calls follow the shape of the full dose curve. % is scaled to controls: 0 for no effect and ±100 for the full control effect; potency is read from the fitted curve at half-maximal effect.",
  "data": [
    {"target": "Acetylcholinesterase (Homo sapiens) (UniProt P22303)", "sequence (P22303 whole entry, looked up)": "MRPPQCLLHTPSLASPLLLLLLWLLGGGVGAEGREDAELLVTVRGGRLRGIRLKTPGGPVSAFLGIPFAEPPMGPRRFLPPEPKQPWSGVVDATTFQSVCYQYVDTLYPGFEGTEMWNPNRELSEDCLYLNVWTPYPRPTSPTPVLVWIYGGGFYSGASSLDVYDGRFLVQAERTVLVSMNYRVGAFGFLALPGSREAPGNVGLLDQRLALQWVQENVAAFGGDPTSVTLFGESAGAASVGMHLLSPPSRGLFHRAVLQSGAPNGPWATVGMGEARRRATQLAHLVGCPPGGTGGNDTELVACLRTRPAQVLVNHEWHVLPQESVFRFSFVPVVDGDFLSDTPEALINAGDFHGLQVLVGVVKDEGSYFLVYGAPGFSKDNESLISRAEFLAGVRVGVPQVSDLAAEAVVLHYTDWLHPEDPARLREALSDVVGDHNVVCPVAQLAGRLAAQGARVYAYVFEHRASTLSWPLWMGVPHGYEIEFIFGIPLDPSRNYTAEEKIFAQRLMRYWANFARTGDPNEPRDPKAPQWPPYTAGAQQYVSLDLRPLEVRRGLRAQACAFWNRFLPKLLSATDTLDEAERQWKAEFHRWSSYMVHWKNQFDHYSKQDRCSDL", "assay": "Acetylcholinesterase (AChE) small molecule antagonists: fluorescence cell-based qHTS assay (AID 1347398); also: nearly all actives have a fitted effect of over 50% in size", "details": "SH-SY5Y cells; Potency: AChE activity; outcome: AChE activity; series mostly up to 115 µM; activity change, negative = inhibition: at the top concentration", "how_it_was_run": "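Homogeneous quantitative HTS format. SH-SY5Y cells seeded at 2,000 per well settle overnight at 37 C. Compound pretreatment runs 30 min (37 C, 5% CO2); substrate/probe mix then reacts 40 min at RT before reading 490/520 nm.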", "values": [
      {"compound": "CCOC(OCC)OCC", "activity change, negative = inhibition": "6.53% (inactive)"},
      {"compound": "CC(=O)OC(C)C", "Potency": "inactive"},
      {"compound": "Cc1c(N)cccc1C(F)(F)F", "activity change, negative = inhibition": "10.4% [at 53.7 µM] (inactive)"},
      {"compound": "CCC(C(=O)OCCN(CC)CC)c1ccccc1", "note": "(stereo not drawn)", "activity change, negative = inhibition": "-8.31% [at 53.7 µM] (inactive)"},
      {"compound": "Nc1nc2ccc(OC(F)(F)F)cc2s1", "activity change, negative = inhibition": "-0.786% [at 53.7 µM] (inactive)"},
      {"compound": "O=C1Nc2cc(Cl)ccc2Oc2ccccc21", "activity change, negative = inhibition": "3.66% [at 53.7 µM] (inactive)"},
      {"compound": "Cc1oc(-c2ccccc2)nc1CCOc1cccc2c1ccn2CCC(=O)O", "activity change, negative = inhibition": "-3.67% (inactive)"},
      {"compound": "NC(=O)c1ccccc1N", "activity change, negative = inhibition": "-0.281% (inactive)"},
      {"compound": "CCN1CCCC1=O", "Potency": "inactive"},
      {"compound": "CCCCCCCCCCOC(C)=O", "activity change, negative = inhibition": "4.87% (inactive)"},
      {"compound": "Cc1cc(Cc2ccc(N)c(C)c2)ccc1N", "Potency": "inactive"},
      {"compound": "c1ccc2[nH]cnc2c1", "Potency": "inactive"},
      {"compound": "NC(=O)N(O)[C@@H]1C=C[C@H](Oc2cccc(Oc3ccc(F)cc3)c2)C1", "activity change, negative = inhibition": "-7.88% (inactive)"},
      {"compound": "C[C@H](CCC(=O)O)[C@H]1CC[C@H]2[C@@H]3[C@H](O)C[C@@H]4C[C@H](O)CC[C@]4(C)[C@H]3CC[C@]12C", "activity change, negative = inhibition": "-0.0354% (inactive)"},
      {"compound": "O=C(OCC1CCC2OC2C1)C1CCC2OC2C1", "note": "(stereo not drawn)", "Potency": "inactive"},
      {"compound": "CC(C)(C)OC=O", "activity change, negative = inhibition": "4.87% (inactive)"},
      {"compound": "CCCCCCC(C)(C)C(=O)O", "activity change, negative = inhibition": "0.321% (inactive)"},
      {"compound": "C=Cc1ccccn1", "activity change, negative = inhibition": "2.42% (inactive)"},
      {"compound": "CCOC(=O)/C=C/c1ccccc1", "activity change, negative = inhibition": "1.03% (inactive)"},
      {"compound": "COc1ccc(OC)c(NC(=O)CC(C)=O)c1", "activity change, negative = inhibition": "-8.18% (inactive)"},
      {"compound": "OCC(O)[C@@H](O)[C@H](O)[C@H](O)CO[C@H]1O[C@H](CO)[C@@H](O)[C@H](O)[C@H]1O", "note": "(stereo partly drawn)", "activity change, negative = inhibition": "4.99% (inactive)"},
      {"compound": "c1ccc(Nc2cccc3ccccc23)cc1", "Potency": "inactive"},
      {"compound": "O=Cc1ccc(Cl)c([N+](=O)[O-])c1", "activity change, negative = inhibition": "-16.8% (inactive)"},
      {"compound": "C[Si](C)(C)N[Si](C)(C)C", "Potency": "1.98 µM (active) and inactive"},
      {"compound": "O=C=Nc1ccc(Cl)c(Cl)c1", "activity change, negative = inhibition": "-4.86% (inactive)"},
      {"compound": "COc1ccc2c(c1)CCCC2=O", "activity change, negative = inhibition": "-2.59% [at 53.7 µM] (inactive)"},
      {"compound": "CCOc1ccc(NC(C)=O)cc1N", "activity change, negative = inhibition": "0.82% (inactive)"},
      {"compound": "CC(C)NNC(=O)c1ccncc1", "activity change, negative = inhibition": "6.25% [at 53.7 µM] (inactive)"},
      {"compound": "COC(=O)C(C)O", "note": "(stereo not drawn)", "activity change, negative = inhibition": "5.7% (inactive)"},
      {"compound": "C#CC(C)N(C)C(=O)Nc1ccc(Cl)cc1", "note": "(stereo not drawn)", "activity change, negative = inhibition": "0.506% (inactive)"},
      {"compound": "C=CCn1c(=O)n([C@@H]2O[C@H](CO)[C@@H](O)[C@H]2O)c2nc(N)[nH]c(=O)c21", "activity change, negative = inhibition": "-1.47% [at 53.7 µM] (inactive)"},
      {"compound": "CCCCOC(=O)CCS", "activity change, negative = inhibition": "-2.03% (inactive)"},
      {"compound": "CC1(C)O[C@H]2CC(=O)OC[C@]23[C@H]2CC[C@@]4(C)[C@H](c5ccoc5)OC(=O)[C@H]5O[C@]54[C@]2(C)C(=O)C[C@@H]13", "activity change, negative = inhibition": "1.37% [at 53.7 µM] (inactive)"},
      {"compound": "COCC(C)OC(C)=O", "note": "(stereo not drawn)", "activity change, negative = inhibition": "-0.975% (inactive)"},
      {"compound": "CC(C)CCO", "activity change, negative = inhibition": "2.71% (inactive)"},
      {"compound": "Cc1scc2c1N(C(=O)CN1CCN(C)CC1)c1ccccc1NC2=O", "activity change, negative = inhibition": "-0.287% [at 53.7 µM] (inactive)"},
      {"compound": "Cc1c(C)c2c(c(C)c1OC(=O)c1cccnc1)CC[C@@](C)(CCC[C@H](C)CCC[C@H](C)CCCC(C)C)O2", "activity change, negative = inhibition": "6.17% [at 53.7 µM] (inactive)"},
      {"compound": "NC(=O)NC1NC(=O)NC1=O", "note": "(stereo not drawn)", "Potency": "inactive"},
      {"compound": "CCCCC(CC)C(=O)OCCOCCOCCOC(=O)C(CC)CCCC", "note": "(stereo not drawn)", "Potency": "inactive"}
    ]},
    {"target": "Acetylcholinesterase (Homo sapiens) (UniProt P22303)", "assay": "Acetylcholinesterase (AChE) small molecule antagonists: enzyme-based qHTS assay with human liver microsomes (AID 1347399); also: nearly all actives have a fitted effect of over 60% in size", "details": "Potency: qHTS inhibition; outcome: qHTS inhibition; series mostly up to 115 µM; activity change, negative = inhibition: at the top concentration", "how_it_was_run": "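Recombinant human AChE (50 mU/mL in the enzyme mix) and human liver microsomes (0.25 mg/mL final) were preincubated with compound and NADPH (0.25 mg/mL final) for 30 min at 37 C. Acetylthiocholine/DTNB was then added; thiocholine was read colorimetrically after 10 min at room temperature.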", "values": [
      {"compound": "CCOC(OCC)OCC", "activity change, negative = inhibition": "0.688% (inactive)"},
      {"compound": "CC(=O)OC(C)C", "Potency": "inactive"},
      {"compound": "Cc1c(N)cccc1C(F)(F)F", "activity change, negative = inhibition": "1.11% [at 53 µM] (inactive)"},
      {"compound": "CCC(C(=O)OCCN(CC)CC)c1ccccc1", "note": "(stereo not drawn)", "activity change, negative = inhibition": "0.168% [at 53 µM] (inactive)"},
      {"compound": "Nc1nc2ccc(OC(F)(F)F)cc2s1", "activity change, negative = inhibition": "3.86% [at 53 µM] (inactive)"},
      {"compound": "O=C1Nc2cc(Cl)ccc2Oc2ccccc21", "activity change, negative = inhibition": "1.02% [at 53 µM] (inactive)"},
      {"compound": "Cc1oc(-c2ccccc2)nc1CCOc1cccc2c1ccn2CCC(=O)O", "activity change, negative = inhibition": "5.23% (inactive)"},
      {"compound": "NC(=O)c1ccccc1N", "activity change, negative = inhibition": "-0.101% (inactive)"},
      {"compound": "CCN1CCCC1=O", "Potency": "inactive"},
      {"compound": "CCCCCCCCCCOC(C)=O", "activity change, negative = inhibition": "0.373% (inactive)"},
      {"compound": "Cc1cc(Cc2ccc(N)c(C)c2)ccc1N", "Potency": "inactive"},
      {"compound": "c1ccc2[nH]cnc2c1", "Potency": "inactive"},
      {"compound": "NC(=O)N(O)[C@@H]1C=C[C@H](Oc2cccc(Oc3ccc(F)cc3)c2)C1", "activity change, negative = inhibition": "0.146% (inactive)"},
      {"compound": "C[C@H](CCC(=O)O)[C@H]1CC[C@H]2[C@@H]3[C@H](O)C[C@@H]4C[C@H](O)CC[C@]4(C)[C@H]3CC[C@]12C", "activity change, negative = inhibition": "-2.53% (inactive)"},
      {"compound": "O=C(OCC1CCC2OC2C1)C1CCC2OC2C1", "note": "(stereo not drawn)", "Potency": "inactive"},
      {"compound": "CC(C)(C)OC=O", "activity change, negative = inhibition": "-2.85% (inactive)"},
      {"compound": "CCCCCCC(C)(C)C(=O)O", "activity change, negative = inhibition": "1.08% (inactive)"},
      {"compound": "C=Cc1ccccn1", "activity change, negative = inhibition": "-1.72% (inactive)"},
      {"compound": "CCOC(=O)/C=C/c1ccccc1", "activity change, negative = inhibition": "0.0174% (inactive)"},
      {"compound": "COc1ccc(OC)c(NC(=O)CC(C)=O)c1", "activity change, negative = inhibition": "4.88% (inactive)"},
      {"compound": "OCC(O)[C@@H](O)[C@H](O)[C@H](O)CO[C@H]1O[C@H](CO)[C@@H](O)[C@H](O)[C@H]1O", "note": "(stereo partly drawn)", "activity change, negative = inhibition": "0.628% (inactive)"},
      {"compound": "c1ccc(Nc2cccc3ccccc23)cc1", "Potency": "inactive"},
      {"compound": "O=Cc1ccc(Cl)c([N+](=O)[O-])c1", "activity change, negative = inhibition": "-0.153% (inactive)"},
      {"compound": "C[Si](C)(C)N[Si](C)(C)C", "Potency": "19.8 µM (active) and inactive"},
      {"compound": "O=C=Nc1ccc(Cl)c(Cl)c1", "activity change, negative = inhibition": "-2.54% (inactive)"},
      {"compound": "COc1ccc2c(c1)CCCC2=O", "activity change, negative = inhibition": "11.8% [at 53 µM] (inactive)"},
      {"compound": "CCOc1ccc(NC(C)=O)cc1N", "activity change, negative = inhibition": "-2.89% (inactive)"},
      {"compound": "CC(C)NNC(=O)c1ccncc1", "activity change, negative = inhibition": "0.504% [at 53 µM] (inactive)"},
      {"compound": "COC(=O)C(C)O", "note": "(stereo not drawn)", "activity change, negative = inhibition": "-1.97% (inactive)"},
      {"compound": "C#CC(C)N(C)C(=O)Nc1ccc(Cl)cc1", "note": "(stereo not drawn)", "activity change, negative = inhibition": "0.146% (inactive)"},
      {"compound": "C=CCn1c(=O)n([C@@H]2O[C@H](CO)[C@@H](O)[C@H]2O)c2nc(N)[nH]c(=O)c21", "activity change, negative = inhibition": "0.135% [at 53 µM] (inactive)"},
      {"compound": "CCCCOC(=O)CCS", "activity change, negative = inhibition": "-0.461% (inactive)"},
      {"compound": "CC1(C)O[C@H]2CC(=O)OC[C@]23[C@H]2CC[C@@]4(C)[C@H](c5ccoc5)OC(=O)[C@H]5O[C@]54[C@]2(C)C(=O)C[C@@H]13", "activity change, negative = inhibition": "-0.953% [at 53 µM] (inactive)"},
      {"compound": "COCC(C)OC(C)=O", "note": "(stereo not drawn)", "activity change, negative = inhibition": "0.326% (inactive)"},
      {"compound": "CC(C)CCO", "activity change, negative = inhibition": "-0.012% (inactive)"},
      {"compound": "Cc1scc2c1N(C(=O)CN1CCN(C)CC1)c1ccccc1NC2=O", "activity change, negative = inhibition": "-1.85% [at 53 µM] (inactive)"},
      {"compound": "Cc1c(C)c2c(c(C)c1OC(=O)c1cccnc1)CC[C@@](C)(CCC[C@H](C)CCC[C@H](C)CCCC(C)C)O2", "activity change, negative = inhibition": "0.397% [at 53 µM] (inactive)"},
      {"compound": "NC(=O)NC1NC(=O)NC1=O", "note": "(stereo not drawn)", "Potency": "inactive"},
      {"compound": "CCCCC(CC)C(=O)OCCOCCOCCOC(=O)C(CC)CCCC", "note": "(stereo not drawn)", "Potency": "inactive"}
    ]}
  ]
}
